Methyltransferases = Primary Screen for Target Class Profiling of Small Molecule Inhibitors of Methyltransferases | calls only at 40 µM | 25,000 tested, 3.9% active | AID 1745853, 2022 | purified enzyme, MTase-Glo SAH luminescence; hits give low values; call rule not given here
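Each enzyme was reacted with SAM and its substrate, with compounds tested once at 40 uM; SAH formed was read by MTase-Glo luminescence.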
Numbers without * were called inactive; i = inactive; + = active, no number; ! = not confirmed by another sample. Many of the other results were omitted from the sample, so hits are more common in it than they were. On the % scale 0 is the no-effect control and ±100 the full control effect.

SMILES | Methyltransferases
CCOCCCNC(=O)c1ccc2c(=O)nc3c(-c4cccc(F)c4)n[nH]n3c2c1 | i
O=c1[nH]c(=S)[nH]c(-c2ccccc2)c1Cc1c(O)ccc2ccccc12 | +
CC(C)n1c(=O)c2ccc(C(=O)NC3CCCC3)cc2n2c(=O)n(CC(=O)c3ccc(Cl)cc3)nc12 | i
C[C@H](Nc1cc2c(-c3ccc4c(c3)OCO4)noc2cn1)c1ccccc1 | +
CC(=O)N1CCC(C(=O)N2CCCC(c3nc4ncccc4[nH]3)C2)CC1 (stereo not drawn) | i
CN1CCN(C(=O)N2CCC3(CCCN(C4CCOCC4)C3=O)C2)CC1 (stereo not drawn) | i
O=C(CCCc1nnc2n3nc(-c4ccccc4)nc3c3ccccc3n12)N1CCN(c2ccccc2)CC1 | i
COC(=O)[C@@]1(O)C=CC[C@@H]2[C@@]3(C)C[C@@H](c4ccoc4)OC(=O)[C@H]3CC[C@]21C | i
Cc1nc(C#Cc2ccnc(Cl)c2)c(C)n1-c1ccc(F)cc1 | +
CC1Oc2ccc(NC(=O)CC(C)(C)C)cc2CN(CCc2ccccc2)C1=O (stereo not drawn) | i
Cc1ccccc1Sc1ccc(/C=C2\SC(=S)NC2=O)cc1[N+](=O)[O-] | +
COc1ccc(C(=O)Cn2nc3n(C(C)C)c(=O)c4ccc(C(=O)NCC(C)C)cc4n3c2=O)cc1 | i
O=C(NC1CCCCCC1)C1CCc2nnc(-c3ccccn3)n21 (stereo not drawn) | i
COc1c2cc(c(O)c1OC)CCCCC(O)CCc1ccc(O)c-2c1 (stereo not drawn) | i
C/C=C(/C)C(=O)OC1C2OC2C2(CO2)C2C3OC(=O)C(C)C3CCC12C (stereo not drawn) | i
COc1ccc(C(=O)N[C@@H]2CCOC[C@H]2Oc2ccccn2)c(F)c1F | i
COc1ccccc1CNC(=O)C1(C)Cn2nc(-c3ccccc3)cc2C(=O)N1Cc1ccccc1 (stereo not drawn) | i
CN(C)Cc1cc(C[C@@H]2C[C@H](NCc3ccc(F)cc3)C2(C)C)no1 | i
Cc1ccc(CN2CCCCCCNC(=O)[C@@H]3C[C@@H](C(=O)NCCc4cnc[nH]4)C[C@@H]32)o1 | i
Cc1cc(C(=O)N2Cc3cnn(C)c3Nc3ccccc32)ccc1CNC(=O)N1CCN(Cc2cc(O)cc(O)c2)CC1 | i
COc1cc(OC)cc(N2C(=O)c3cc(C(C)(C)C)nn3CC2(C)C(=O)NCc2ccccc2)c1 (stereo not drawn) | i
COC(=O)C1=CO[C@@H](O[C@@H]2O[C@H](CO[C@@H]3O[C@H](COC(=O)/C=C/c4cc(OC)c(O)c(OC)c4)[C@@H](O)[C@H](O)[C@H]3O)[C@@H](O)[C@H](O)[C@H]2O)[C@@H]2C(CO)=CC[C@H]12 | +
CCOc1ccc(Nc2nc3c(S(=O)(=O)c4ccccc4)nnn3c3ccccc23)cc1 | i
CC(=O)Nc1ccc(CN2CC3(Cc4ccccc4NC3=O)C2)cc1 | i
CN(C)C[C@@H]1CN(c2ncccn2)C[C@H]1NC(=O)COc1ccc(Cl)cc1 | i
SMILES | Methyltransferases
Cc1cccc(N2CCN(S(=O)(=O)c3cc4[nH]c(=O)[nH]c4cc3Br)CC2)c1C | i
c1cc(CN2CCCCC2)cc(OCCCNc2nc3ccccc3s2)c1 | +
Nc1ccc(CCNc2ncnc3c2ncn3C2OC(CO)C(O)C2O)cc1 (stereo not drawn) | i
COc1cc(OC)cc(C(=O)Nc2ccc(Cl)c(-c3nc4ccc(N(C)C)cc4[nH]3)c2)c1 | +
COC(=O)C1=COC(O[C@@H]2O[C@H](CO)[C@@H](O)[C@H](O)[C@H]2O)[C@@H]2[C@@](C)(O)[C@@H](OC(=O)/C=C/c3ccccc3)C[C@]12O (stereo partly drawn) | i
O=C1CC(C(=O)Nc2cccc(Cl)c2)n2ncnc2N1 (stereo not drawn) | i
Nc1nc2c(cnn2CCc2ccccc2)c2nc(-c3ccco3)nn12 | +
CC(C(=O)Nc1nccs1)N1CCN(c2nccnc2C#N)CC1 (stereo not drawn) | i
CCCNC(=O)c1cc2n(n1)CC(C)(C(=O)NCc1ccc(F)cc1)N(C)C2=O (stereo not drawn) | i
CCn1cc(C(=O)N2C[C@@H](COC)[C@H](C(=O)NC)C2)cn1 | i
CNc1nc(Nc2ccc(C(=O)N3CCOCC3)cc2OC)ncc1Cl | i
O=c1[nH]c2ccc(S(=O)(=O)NCCCc3ccccc3)cc2[nH]1 | i
CCCn1c(=O)c2ccccc2n2c(=O)n(CC(=O)NCc3cccc(OC)c3)nc12 | i
C[C@@H]1O[C@@H](O[C@H]2[C@H](OC(=O)[C@]34CCC(C)(C)C[C@H]3C3=CCC5[C@@]6(C)CC[C@H](O[C@@H]7O[C@H](CO[C@@H]8OC[C@H](O)[C@H](O)[C@H]8O)[C@@H](O)[C@H](O)[C@H]7O)C(C)(C)C6CC[C@@]5(C)[C@]3(C)C[C@H]4O)OC[C@@H](O)[C@@H]2O)[C@H](O)[C@H](O[C@@H]2OC[C@](O)(CO)[C@H]2O)[C@H]1O[C@@H]1OC[C@H](O)[C@H](O[C@@H]2OC[C@@H](O)[C@H](O)[C@H]2O)[C@H]1O (stereo partly drawn) | i
Cn1cc(C(=O)OCC2CCN(CCNS(C)(=O)=O)CC2)c2ccccc21 | i
O=C(CCc1nnc2n(Cc3ccccc3)c(=O)c3ccccc3n12)N1CCN(c2cccc(Cl)c2)CC1 | i
COc1ccc2cc3n(c2c1)CC(C)(C(=O)NC1CCCCC1)N(Cc1ccccc1F)C3=O (stereo not drawn) | i
CC1=CC(=O)CC(C)(C)C1CCC(C)OC1OC(COC(=O)c2cc(O)c(O)c(O)c2)C(O)C(O)C1O (stereo not drawn) | +
C[C@@H]1CN(c2c(F)c(F)c3c(=O)c(C(=O)O)cn(C4CC4)c3c2F)C[C@H](C)N1 | i
CC[C@@H](Nc1c(Nc2cccc(C(=O)N(C)C)c2O)c(=O)c1=O)c1cc(C(C)C)co1 | i
COc1cc(/C=N\NC(=O)c2ccc3c(c2)OCO3)ccc1OCc1ccccc1 | +
Cn1c(C(=O)N2CCN(c3ccccn3)CC2)nc2nc(-c3ccccc3)c(Cl)cc21 | i
O=C(c1ccc(CC2CC(=O)N(c3ccccc3)C2)nc1)N1CCCC1 (stereo not drawn) | i
OC[C@H]1O[C@@H](Oc2ccc(O)c3cccc(O)c23)[C@H](O)[C@@H](O)[C@@H]1O | +
O=C(O)C[C@@H]1CCN(C(=O)c2ccc(F)cc2)C[C@@H]1CCN1CCN(c2ccc(F)cc2)CC1 | i
SMILES | Methyltransferases
COC(=O)Nc1nc2ccc(C(=O)c3cccs3)cc2[nH]1 | i
Fc1ccc2c(CCNCc3cccc(OCC(F)(F)C(F)F)c3)c[nH]c2c1 | +
COc1ccc(NS(=O)(=O)c2cc3[nH]c(=O)[nH]c3cc2C)cc1Cl | i
CN(C)c1ccc(CNC(=O)Cn2c(=O)oc3cc(S(=O)(=O)NCc4ccccc4)ccc32)cc1 | i
O=C(c1ccnc(-c2ccncc2)c1)N1CCCC1 | i
O=C1CCN(C(=O)CCc2ccccc2)CCCC(CO)CCN1 (stereo not drawn) | i
CC(C)CCNC(=O)C1(C)Cn2c(cc3ccccc32)C(=O)N1Cc1ccccc1 (stereo not drawn) | i
O=C1NC2(CCN(Cc3ccccc3)C2)COc2ccccc21 (stereo not drawn) | i
Cn1cncc1C(N)(c1ccc(Cl)cc1)c1ccc2c(c1)c(-c1cccc(Cl)c1)cc(=O)n2C (stereo not drawn) | +
CC(C)N(CCC(=O)c1ccc2ccccc2c1)Cc1ccccc1 | +!
COc1cc2c(NC3CCN(C(C)C)CC3)nc(C3CCCCC3)nc2cc1OCCCN1CCCC1 | +!
Cn1c(=O)n(C)c2cc(S(=O)(=O)N3CCN(C4CCCCC4)CC3)ccc21 | +
Cc1ccc(C(=O)CSc2nnc3n(CC(C)C)c(=O)c4ccc(C(=O)NC(C)C)cc4n23)cc1 | i
Cc1cccc(-c2nnn3c2nc(N2CCCCC2)c2ccccc23)c1 | i

Screening data: PubChem BioAssay, National Center for Advancing Translational Sciences (NCATS)
